Source: PubChem BioAssay (several laboratories)
An excerpt weighted towards active compounds, which were near 2.4% of everything screened.
PABP FP inh – blocks human PABP binding to poly(A) RNA. fluorescence polarization. inhibition, % at 35 µM. 1% of 290,000 active. AID 2014;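 further: calls also rest on retests at 20 µM and on dose response follow-up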
Target sequence (P11940 whole entry, looked up): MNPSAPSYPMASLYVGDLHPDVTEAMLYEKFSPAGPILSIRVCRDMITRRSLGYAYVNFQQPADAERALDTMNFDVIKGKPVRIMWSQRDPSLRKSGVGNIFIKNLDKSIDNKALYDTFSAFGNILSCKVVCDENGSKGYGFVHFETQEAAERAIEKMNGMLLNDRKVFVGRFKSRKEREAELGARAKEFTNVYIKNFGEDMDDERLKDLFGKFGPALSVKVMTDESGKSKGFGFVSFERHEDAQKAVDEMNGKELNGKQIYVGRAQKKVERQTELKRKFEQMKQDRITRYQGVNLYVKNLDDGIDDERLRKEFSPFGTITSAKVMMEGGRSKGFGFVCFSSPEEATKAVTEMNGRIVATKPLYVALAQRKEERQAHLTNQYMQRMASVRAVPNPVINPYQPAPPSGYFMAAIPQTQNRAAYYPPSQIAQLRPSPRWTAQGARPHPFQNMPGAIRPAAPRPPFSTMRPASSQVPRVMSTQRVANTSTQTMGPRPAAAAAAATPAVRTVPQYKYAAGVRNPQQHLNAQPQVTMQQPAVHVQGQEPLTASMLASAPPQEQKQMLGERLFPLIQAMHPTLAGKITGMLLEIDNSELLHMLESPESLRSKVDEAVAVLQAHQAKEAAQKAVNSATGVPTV
MLLE-PAM2 inh – inhibitors of microRNA-mediated deadenylation, human PABP1 MLLE binding | inhibition, % at 20 µM | 0.36% of 360,000 active | GST-MLLE / FITC-PAM2 fluorescence polarization | P11940 | AID 588489; in the data active means inhibition above about 35%, passing the limit was not always enough;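 further: plate controls were DMSO wells with GST-MLLE for no effect and wells lacking GST-MLLE protein for full effect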
eIF4E-4G inh – inhibitors of eIF4E and eIF4G interaction in translation initiation; P63073+Q04637; TR-FRET eIF4E-eIF4GI(517-606) binding, 2 h; inhibition, % at 21.7 µM; 0.37% of 220,000 active;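 active means inhibition above about 30%, limit read from the data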;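 further: 0% = full FRET control wells and 100% = background wells lacking eIF4GI fragment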
eIF4H inh – inhibitors of RNA binding by human eIF4H. Q15056. eIF4H fluorescence polarization binding assay. inhibition, % at 35 µM. 0.94% of 290,000 active;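 further: calls also rest on retests at 20 µM and on dose response follow-up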
PERK inhibitor – inhibitors of human PERK kinase; Q9NZJ5; CHO PERK-DD fusion, SEAP luminescence translation reporter; inhibition, % at 5.6 µM; 0.17% of 220,000 active;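 active means inhibition above the mean inhibition of all tested compounds plus 3 SD, set separately per screening campaign, cut at about 2.9% in these data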;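 further: PERK kinase domain activated by AP20187 dimerizer at 100 nM; 0% = DMSO with dimerizer and 100% = rapamycin at 8.4 µM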
M18AAP inhibitor – blocks P. falciparum M18 aspartyl aminopeptidase | AID 1822 | recombinant PfM18AAP, H-Glu-NHMec fluorogenic cleavage | 1.2% of 290,000 active | inhibition, % at 7.35 µM;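 active means inhibition above the campaign mean inhibition over all tested compounds plus 3 SD, cut at about 28% in these data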;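 further: 0% = plate median of test compound wells and 100% = 2 mM ZnCl2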
An asterisk follows results filed as active; i = inactive; ? = inconclusive; · = no result given; + = active, no number; [ ] = another dose, or the depositor's remark. Unless noted, how the calls were made is not given here.

SMILES | PABP FP inh | MLLE-PAM2 inh | eIF4E-4G inh | eIF4H inh | PERK inhibitor | M18AAP inhibitor
Cc1ccc(-c2csc3ncn(CC#N)c(=O)c23)cc1C | 34.3* | -10.3 | · | 54.0* | · | -1.9
COc1ccc(NC(=S)N=Nc2c(O)[nH]c3ccccc23)cc1 | 2.7 | 40.7* | -8.9 | 14.0 | -2.1 | -4.5
CC(C)Cn1c(SCC(=O)c2c(N)n(C)c(=O)n(C)c2=O)nc2ccccc21 | -11.6 | -114.0 | 1.2 | 3.5 | -0.4 | 0.4
COC(=O)c1c(NC(=O)C(C)C)sc(C(=O)N2CCOCC2)c1C | -8.3 | 17.2 | · | 3.2 | · | 31.4*
Cc1cc2ncn(C(=O)c3cc(-c4ccccc4)nc4ccccc34)c2cc1C | 50.3* | 11.2 | -0.2 | + | -0.3 | -11.2
O=S(=O)(c1ccc(F)cc1)N1CCC(N2CCN(c3ccccc3)CC2)CC1 | · | · | · | · | 0.7 | -4.3
COc1ccccc1N1C(=O)N(C(C)=O)C2C1Nc1ccccc1N2C (stereo unspecified) | 110.4* | -36.6 | -0.6 | 78.3* | -1.0 | 7.6
C[n+]1cc(-c2ccccc2)n2c1CCCCC2 | 64.7* | -103.5 | -15.2 | 6.1 | 1.9 | 3.8
N#C/C(=C\c1cccc(Br)c1)C(=O)N1CCCCC1 | 0.5 | 12.5 | · | -1.9 | · | 29.7*
O=C(c1cccn2c(=O)c3cc(Cl)ccc3nc12)N1CCN(Cc2ccc3c(c2)OCO3)CC1 | 11.4 | 5.0 | 46.1*[fluorescence artefact?] | -5.0 | -0.9 | 4.7
CC1=NN(c2ccccc2)C(=O)C1C=Nc1ccc(N(C)C)cc1 (stereo unspecified) | 0.6 | -85.7 | 9.6 | -0.9 | 0.3 | 31.1*
O=C(O)c1ccc(/C=N/n2c(C3CCCCC3)n[nH]c2=S)cc1 | 8.8 | -15.2 | · | 7.1 | · | 29.5*
CCCNC(=O)OCC12CC3CC(CC(C3)C1)C2 | 2.6 | -3.2 | -0.1 | 11.5 | 0.8 | -2.8
COc1cccc(CN2CCN(CC#Cc3ccccc3)CC2CCO)c1 (stereo unspecified) | -12.4 | 6.1 | · | -2.5 | · | 5.4
CCCCc1ccc(NC(=O)N2CCNC(=O)C2CC(=O)Nc2ccsc2C(=O)OC)cc1 (stereo unspecified) | 39.9 | 2.7 | 1.9 | 59.0 | -0.2 | 0.7
CCS(=O)(=O)c1nc(S(=O)(=O)c2ccc(Cl)cc2)c(NCCN2CCOCC2)s1 | 1.9 | 4.0 | · | -1.3 | · | 5.5
CCc1nc2c(OCc3ccc4c(c3)OCO4)cccn2c1N(C=O)Cc1ccc(OC)cc1 | · | -3.6 | · | · | · | ·
O=C(Oc1c(CN2CCOCC2)cc(Cl)c2cccnc12)c1ccccc1F | 68.2* | 14.6 | -1.5 | ? | -0.1 | 1.1
O=C(N=C1SC2CS(=O)(=O)CC2N1c1ccc(Cl)c(Cl)c1)C1CCCO1 (stereo unspecified) | -2.8 | -1.6 | · | -1.6 | · | 11.5
COc1ccc(CCNC(=O)c2ccc3nc(-c4ccco4)c(-c4ccco4)nc3c2)cc1OC | 67.1* | 38.1* | 13.8 | 106.0* | -0.6 | 2.7
CC1(C)CC(=O)C2=C(C1)NC(SCC(N)=O)=C(C#N)C21CCCCC1 | 13.8 | 36.5* | -4.2 | 2.5 | -0.2 | 20.9
O=C(O)C(Cc1ccc(Cl)cc1)Sc1nc2ccccc2[nH]1 (stereo unspecified) | 29.4 | 13.9 | · | 2.7 | · | -1.1
CCN(CC)S(=O)(=O)c1cccc(C(=O)OCc2cc(=O)n3nc(C)sc3n2)c1 | -3.6 | 5.7 | 0.2 | -9.6 | 0.7 | 3.3
CCOC(=O)CN1C(=O)S/C(=C\c2ccc(-c3cccc(C(=O)O)c3C)o2)C1=O | · | -12.4 | · | · | · | ·
O=C(O)CSc1c(Cl)c(=O)oc2ccc(Cl)cc12 | · | 5.5 | · | · | · | ·
SMILES | PABP FP inh | MLLE-PAM2 inh | eIF4E-4G inh | eIF4H inh | PERK inhibitor | M18AAP inhibitor
COc1ccc2cc(CN(CCc3ccccc3)Cc3nnnn3Cc3ccco3)c(=O)[nH]c2c1 | 37.2* | -14.9 | -6.1 | 54.9* | -1.1 | 21.6
COC(=O)c1cc2c(C)c(C)c3ccccn3c-2c1C(=O)OC | 119.8 | 59.7* | -18.1 | 127.2 | 0.5 | 0.5
Cc1ccc2c(c1)sc[n+]2Cc1ccccc1 | -3.0 | 38.0* | 0.6 | -1.0 | -0.6 | 26.9
CC1CCC(NC(=O)Cn2cc3c(n2)CCCC3)CC1 (stereo unspecified) | 2.8 | 15.4 | -0.7 | -5.6 | 1.7 | -0.8
CCOc1ccc(C(=O)Nn2cnnc2)cc1 | -5.0 | -0.3 | 1.4 | -5.4 | 0.8 | 21.7
COc1ccc(CNC(=O)C(C)NCc2ccc(S(N)(=O)=O)cc2)cc1 (stereo unspecified) | 2.0 | -12.6 | · | -6.9 | · | 1.4
O=C(O)CN1C(=O)/C(=C\c2cn(-c3ccccc3)nc2-c2ccccc2)SC1=S | 22.2 | 22.6 | · | 3.4 | · | 26.0
CCOc1ccc2noc3c2c1C(=O)c1ccccc1-3 | 16.3 | i | -9.0 | 45.3 | 0.3 | -4.3
O=C(NNC(=O)C1CCCCC1)C(=O)NC1CCCCC1 | -4.8 | 13.7 | -1.3 | -2.2 | 2.5 | 5.2
Cc1cccc(NS(=O)(=O)c2cccc(C(=O)N3CCCC(C(F)(F)F)C3)c2)c1 (stereo unspecified) | · | 1.0 | · | · | · | ·
CNC(=O)n1cc(C)c(-c2cccs2)n1 | 0.7 | 0.1 | 1.3 | -11.1 | 0.7 | -8.3
COc1ccc2c(c1)c(C(=O)N/N=C/c1ccc(OC)c(OC)c1)c(C)n2C | 4.6 | -1.1 | 2.8 | 0.9 | -0.9 | -1.6
C[N+](C)(C)c1ccc(/C=N/Nc2nc(Cl)c(C#N)c(Cl)c2Cl)cc1 | -6.8 | -128.8 | 30.1*[fluorescence artefact?] | 37.5 | 1.1 | 8.6
Nc1c(C(=O)Nc2ccccc2)sc2nc3c(c(-c4ccco4)c12)CCC3 | 62.5* | 3.0 | 1.9 | 84.3* | -0.3 | 7.5
CCOC(=O)c1sc(=S)n(C)c1NC(=O)c1ccc(OC)cc1 | 1.0 | 30.7 | 7.0 | -8.8 | 0.8 | -12.4
COc1ccc(C(C)(C)C)cc1NC(=O)COC(=O)CSCc1c(C)noc1C | · | -0.6 | · | · | · | ·
O=C1C2C3C=CC(CC3)C2C(=O)N1c1nccs1 (stereo unspecified) | + | 13.2 | 7.0 | 104.9* | 1.1 | 5.0
O=C(NN1C(=O)/C(=C/c2ccc(O)cc2)SC1=S)c1ccccc1O | 53.3* | -147.8 | · | 63.2 | · | 5.8
CCn1c(C)c(C(C)=O)c(N2CCCC2)nc1=S | 0.0 | 6.3 | -2.9 | -7.5 | -0.8 | -9.3
COc1cc(/C=C2/C(C)=C(C#N)c3nc(N)c(C#N)c(C)c32)ccc1OCC(=O)O | 37.6 | · | 1.6 | 18.9 | -0.3 | 15.2
COc1ccccc1/C=C1\SC(=S)N(Nc2nc(C)cc(C)n2)C1=O | 9.6 | 1.5 | -4.8 | 19.7 | 0.7 | 19.0
CCCOc1ccc(C(=O)N(Cc2cccs2)C2CCS(=O)(=O)C2)cc1 (stereo unspecified) | 4.8 | -9.1 | · | -7.4 | · | -6.4
CCOC(=O)c1sc2nc3c(SCC(=O)O)cc(C(=O)c4cc(F)ccc4O)cn3c(=O)c2c1C | 4.0 | -18.9 | 22.2 | 11.7 | 0.9 | -3.2
Cc1cc(C)c2cc(C#N)c(NCCOC(=O)c3ccccc3C)nc2c1 | -0.8 | -0.1 | -1.1 | -8.7 | 3.2* | 0.0
CCOC(=O)c1c(C)[nH]c(C)c1S(=O)(=O)NCC1CCN(Cc2ccccc2OC)CC1 | 9.7 | -0.4 | · | -7.0 | · | 1.2
CCN(CC(=O)NCc1ccc(F)cc1)C(=O)COc1ccc2ccccc2c1 | 3.6 | -4.6 | 2.9 | -17.7 | -0.5 | -1.0
CCCc1cc(=O)oc2cc(OC3CCCCC3=O)ccc12 (stereo unspecified) | 90.3* | -2.1 | · | 88.6* | · | 2.3
CCOc1ccc(NC(=O)CCS(=O)(=O)c2ccc(Br)cc2)cc1 | 22.2 | 7.4 | · | 76.1* | · | -2.3
O=[N+]([O-])c1ccccc1N/N=C/c1cccc(O)c1O | -5.7 | -8.5 | -7.5 | -2.0 | 0.9 | 30.2*
